{"source": "ChEMBL document CHEMBL3988442", "about": "“University of Dundee, Small-Polar-MMV Screening Library” (2021)", "note": "Out of some 53,000 compounds screened, about 900 (1.7%) showed an effect of 50% or more. The full list was thinned out, with strong results kept by preference.", "data": [{"tested_on": "Mycobacterium tuberculosis", "experiment": "Cornell - Phenotypic assay to identify agents that inhibit growth of Mycobacterium tuberculosis", "format": "functional", "parameters": "scale not given: direction of the effect not stated beside the values", "settings": "10 mM as filed; unlikely as a test dose", "units": {"Percent Effect": "%"}, "values": [{"smiles": "CN(Cc1noc(-c2ccccc2)n1)C(=O)CSc1nnc(N)s1", "Percent Effect": -22.54}, {"smiles": "Cc1nc(N)cc(N2CCCC(COc3cccc(F)c3)C2)n1", "note": "(stereo unspecified)", "Percent Effect": 43.67}, {"smiles": "O=C(Nc1nccs1)c1csc(NC2CCCC2)n1", "Percent Effect": 105.9}, {"smiles": "Br.Cc1cccc(N(CC(=O)c2ccccc2)C2=NCCCCC2)c1", "Percent Effect": 13.79}, {"smiles": "CC(=O)N1CCC[C@@H](NCc2ccc(F)cc2)[C@@H]1c1ccc(C)s1", "Percent Effect": 1.669}, {"smiles": "Cc1cc(N2CCC(CO)(CC3CCCCO3)CC2)c2ccccc2n1", "note": "(stereo unspecified)", "Percent Effect": 0.8134}, {"smiles": "CC(C)CC(=O)N1CC(=O)c2sc(NCCc3ccccc3)nc2C1", "Percent Effect": -41.09}, {"smiles": "Cc1noc(C)c1CN1CCOCC12CCN(c1nccs1)CC2.O=C(O)C(F)(F)F", "Percent Effect": -2.189}, {"smiles": "COCCNC1(c2ccc(Cl)cc2)CCOCC1", "Percent Effect": -43.32}, {"smiles": "CC(C)Oc1cccc(-c2nc3c([nH]2)CCCNC3=O)c1", "Percent Effect": -4.933}, {"smiles": "Cc1cc(O)cc(C2CCCN2C(=O)c2ccn(C)n2)n1", "note": "(stereo unspecified)", "Percent Effect": -43.03}, {"smiles": "O=C(NCC1CCCO1)Nc1nnc(C(F)(F)F)s1", "note": "(stereo unspecified)", "Percent Effect": 1.87}, {"smiles": "CSc1nsc(SCC(=O)c2cc3c(cc2Cl)NC(=O)C3)n1", "Percent Effect": 71.22}, {"smiles": "Cn1cc(CN2CCCCC2c2ccc(-c3cccc(Cl)c3)nc2)cn1", "note": "(stereo unspecified)", "Percent Effect": 30.06}, {"smiles": "O=C(CN(Cc1cccs1)c1ccc(F)cc1)NC1CCOCC1", "Percent Effect": 47.86}, {"smiles": "CCc1nnc(CN(C)C(=O)C(CC)n2c(CC)nc3ccccc32)o1", "note": "(stereo unspecified)", "Percent Effect": 5.212}, {"smiles": "CC1CCCN(C(=O)c2ccc(-c3ccco3)o2)C1", "note": "(stereo unspecified)", "Percent Effect": 79.8}, {"smiles": "CCn1cc(NC(=O)CN2C(=O)CC(C)(C)c3ccccc32)cn1", "Percent Effect": 23.89}, {"smiles": "O=C(CNc1ccccc1Cl)Nc1cc(-n2cnnn2)ccc1F", "Percent Effect": 22.69}, {"smiles": "O=C(c1ccc(COc2ccc(Cl)cc2)o1)N1N=CCC1(O)C(F)(F)F", "note": "(stereo unspecified)", "Percent Effect": 61.62}, {"smiles": "Cc1ccc(NS(=O)(=O)c2cnn(-c3ccccc3)c2)c(C(=O)O)c1", "Percent Effect": 55.25}, {"smiles": "CC(C)(C)c1noc(CN2CCCc3cc(OC(F)(F)F)ccc32)n1", "Percent Effect": 12.22}, {"smiles": "Cn1c(CCN2CCN(CCc3ccccc3)CC2)nc2ccccc21", "Percent Effect": 76.94}, {"smiles": "O=C(N1CCOCC1)[C@@]12CCO[C@@H]1CCN(C1CCCCC1)C2.O=C(O)C(F)(F)F", "Percent Effect": -10.99}, {"smiles": "Cc1cnn(CC2CCCN2Cc2nnc(C(C)C)o2)c1", "note": "(stereo unspecified)", "Percent Effect": -69.76}, {"smiles": "CC(C)CN1Cc2cccc(NC(=O)Cc3ccon3)c2C1", "Percent Effect": 8.389}, {"smiles": "CC1(c2ccccc2)CCCN(Cc2cncn2C2CC2)C1", "note": "(stereo unspecified)", "Percent Effect": -6.001}, {"smiles": "Cc1cc(N2CCC(C(=O)O)(n3ccc(C(C)(C)C)n3)CC2)nc(N)n1", "Percent Effect": 5.557}, {"smiles": "CN(C)CC(=O)N1CCCC1c1ccccn1", "note": "(stereo unspecified)", "Percent Effect": -4.262}, {"smiles": "C/N=C1\\c2cc3cc(OC)ccc3n2CCN1Cc1ccccc1.O=C(O)C(F)(F)F", "Percent Effect": 22.23}, {"smiles": "O=C(CSC1CCc2ccccc2NC1=O)NCCc1ccc(O)cc1", "note": "(stereo unspecified)", "Percent Effect": -13.35}, {"smiles": "Cc1ccc(C(O)CNCc2c(C(C)C)nn(C)c2N(C)C)cc1", "note": "(stereo unspecified)", "Percent Effect": 104.4}, {"smiles": "Cc1nc(N2CCCOC(Cn3cccn3)C2)c2sccc2n1", "note": "(stereo unspecified)", "Percent Effect": 26.84}, {"smiles": "CC(N)Cc1ccccc1Sc1ccccc1.O=C(O)/C=C\\C(=O)O", "note": "(stereo unspecified)", "Percent Effect": 13.46}, {"smiles": "Cc1nc(-n2nc(C3CC3)cc2NC(=O)C(C)C)[nH]c(=O)c1C", "Percent Effect": 77.31}, {"smiles": "c1csc(N2CCCN(c3ncnc4sccc34)CC2)n1", "Percent Effect": 9.712}, {"smiles": "CS(=O)(=O)N1CCC2(CC1)CN(CC1CCOC1)c1ccccc12.O=C(O)C(F)(F)F", "note": "(stereo unspecified)", "Percent Effect": 24.53}, {"smiles": "Cc1nn(CC(C)C)c(N(C)C)c1CNCc1ccnn1C", "Percent Effect": -14.58}, {"smiles": "CNC(=O)C1CCN(C(=O)NCc2ccc(-c3ccn[nH]3)cc2)CC1", "Percent Effect": -24.99}, {"smiles": "Cc1oc(C)c(C(=O)NS(=O)(=O)c2ccc3c(c2)OCCCO3)c1C", "Percent Effect": 58.42}, {"smiles": "Cc1ccc(-c2nc(CCNC(=O)NCC(C)(C)C(N)=O)co2)cc1", "Percent Effect": -1.516}, {"smiles": "Cc1cc(C)nc(C2CCCN2C(=O)c2cnccn2)n1", "note": "(stereo unspecified)", "Percent Effect": -1.129}, {"smiles": "COCc1nc2cc(NCc3csc(C)n3)ccc2o1", "Percent Effect": 107.6}, {"smiles": "CN1CCCN(C(=O)c2cnsn2)c2cc(Cl)ccc21", "Percent Effect": 23.17}, {"smiles": "O=C(CCC(=O)N1CCC(Oc2ncccc2Br)CC1)c1ccccc1", "Percent Effect": 95.35}, {"smiles": "N#Cc1ccc(NC2CCN(c3ncccn3)CC2)cc1Cl", "Percent Effect": 33.47}, {"smiles": "c1cc(N2CCOCC(Cc3ccc4[nH]ccc4c3)C2)ncn1", "note": "(stereo unspecified)", "Percent Effect": 9.694}, {"smiles": "Cc1nc(CCN2CCC(Oc3ccccc3F)CC2)c(C)s1", "Percent Effect": 4.042}, {"smiles": "CCn1cnnc1C1CCN(C(=O)c2ccc(OC(C)C)nc2)CC1", "Percent Effect": 22.89}, {"smiles": "COCc1nnc(C(=O)N2CCCC(O)C2)o1", "note": "(stereo unspecified)", "Percent Effect": -16.94}, {"smiles": "CC(Cn1cncc1-c1cnn(Cc2ccccc2)c1)N1CCCCC1.Cl", "note": "(stereo unspecified)", "Percent Effect": 58.13}]}]}
